Screening data: PubChem BioAssay, National Center for Advancing Translational Sciences (NCATS)
Hits are enriched below; roughly 2.8% of the tested compounds scored in any of these assays.
ATXN2 expr inh = reduces ATXN2 reporter expression in HEK-293 cells; Potency, µM (highest dose often 57 µM), most hits filed as inhibitors; 0.72% of 360,000 active; HEK-293 ATXN2-luciferase reporter, luminescence, 24 h; further: nearly all actives have a fitted effect of over 55% in size
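qHTS (up to 57 uM final) was run with 24 h compound exposure of reporter cells at 37 °C. Each well was multiplexed: SteadyGlo luminescence measured ATXN2-luciferase expression after a fluorogenic Gly-Phe-AFC viability readout (25 uM final).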
HTT ATP protect = protects HTT-Q103 PC12 cells, measured by ATP | 0.14% of 230,000 active | AID 1471 | PC12 HTT-Q103 induced, cytoprotection, ATP luminescence, 40 h | Potency, µM (series often up to 56.4 µM), actives largely listed as activators; further: nearly all actives have a fitted effect of over 45% in size
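Rat PC12, Q103 Htt exon1-GFP fusion, ecdysone promoter; tebufenozide inducer 100 nM final; compound titration; qHTS, 1500 cells/well; ATPlite luminescent read.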
HTT aggregate = inhibitors of mutant huntingtin aggregate formation in PC12 cells. PC12 HttQ103-GFP aggregates, Acumen cytometry, 40 h. Potency, µM (highest dose often 46.1 µM), most hits filed as inhibitors. 1.1% of 220,000 active. AID 1688; further: nearly all actives have a fitted effect of over 60% in size
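Steps: seed 1500 PC12 HTTQ103-GFP cells/well; add tebufenozide, 100 nM final; add compound titration; add ATPLite reagent; quantify GFP aggregates by laser scanning cytometry.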
TGFb SMAD3 inh = TGF-b pathway inhibition | 1.2% of 410,000 active | Potency, µM (titrated, usually from 46.1 µM), usual class: inhibitors | HepG2 CAGA-GFP TGF-b/SMAD3 reporter, GFP fluorescence, 18 h; TGF-beta stimulated, 500 pg/mL final | AID 588855; further: nearly all actives have a fitted effect of over 65% in size
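TGF-beta reporter screen: HEPG2 CAGA-GFP, 1% FBS, 500 pg/mL TGF-beta final, 18 h; per-cell GFP summed per well; curves fitted and categorized by class.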
S2 tox = viability counter-screen for ATXN expression inhibitors. S2 cells (HEK-293 line with an ATXN2-luciferase reporter) viability, CellTiter-Fluor protease fluorescence, 24 h. Potency, µM (doses to about 56.7 µM), hits mostly cytotoxic. AID 651635. 0.49% of 400,000 active; further: nearly all actives have a fitted effect of over 40% in size
HepG2 viability = counter-screen for TGF-b inhibitors: cytotoxicity in HepG2 cells; HepG2 CAGA-GFP viability, ATP luminescence, 18 h; Potency, µM (highest dose often 46.1 µM), usual class: cytotoxic; 0.76% of 410,000 active; AID 588856
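HepG2 CAGA-GFP cells (1000/well, DMEM with 1% FBS) received compound, then TGF-beta at 500 pg/mL final, and were incubated 18 hours at 37 degrees C. Viability was read by CellTiter-Glo luminescence. Media-only wells were set as complete cell-killing and DMSO as no toxicity.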
A number is an active result; . = inactive; ? = inconclusive; / = no result shown; ! = repeats disagree; [ ] = another dose, or the depositor's remark. The call rests on the fitted dose curve; in most records, active means well fitted curve in the direction sought with a large enough effect; inconclusive means small, poorly fitted or top-dose-only effect, or another doubt; inactive means no such curve, though single readings can be large; an effect the other way counts as inactive or inconclusive.

SMILES	ATXN2 expr inh	HTT ATP protect	HTT aggregate	TGFb SMAD3 inh	S2 tox	HepG2 viability
CCOc1ccc(N=C/C=C/c2ccccc2)c(O)c1	/	.[10 µM]	.[9.22 µM]	14.1µM	?	.
Cc1ccccc1NC(=O)Cc1nc(COC(=O)c2ccc(NC(N)=O)cc2)cs1	.	/	/	.	.	.
CCOC(=O)N1CCN(c2ncnc3scc(-c4ccccc4)c23)CC1	.	/	/	.	.	.
CCOc1ccc(CCN2C(=S)N([C@@H](Cc3ccccc3)CN3CCC[C@@H]3CN3C(=S)NC[C@@H]3CC(C)C)C[C@@H]2Cc2ccccc2)cc1	.	/	/	/	.	/
COc1cc(NC(=O)c2cc(Cl)ccc2Cl)ccc1-c1cc2ccccc2oc1=O	.	.	.	.	.	.
Cc1ccsc1C1NC(=O)c2c(sc3c2CCCC3)N1 (stereo unspecified)	.	.[10 µM]	28µM	.	?	.
NC(Cc1ccc(C(F)(F)F)cc1)c1csc(Nc2cc(NCc3ccco3)ncn2)n1 (stereo unspecified)	14µM	/	/	?	25µM	20µM
CCOC(=O)c1ccc(N2C(=O)c3n[nH]c(C)c3C2c2ccc(OCC)cc2)cc1 (stereo unspecified)	?	/	/	11µM	?	.
CCNc1ccc(Br)cc(C(=O)/C=C/c2ccc(Cl)cc2Cl)c1=O	31.6µM	.[10 µM]	.	.	?	.
O=c1[nH]nc(CNc2ccc(C(F)(F)F)cc2)c2ccccc12	/	.	.	.	.	.
COc1cccc2cc(-c3nc(-c4ccccc4)c(C)s3)c(=O)oc12	/	/	/	.	/	.
O=C(C[n+]1ccc2ccccc2c1)c1ccc(F)cc1	/	/	/	?	/	.
CCNC(=O)OCC(CC)NC(=O)OCC(C)C (stereo unspecified)	.	.	.	.	.	.
Cc1nnc(N/N=C/c2ccc(-c3ccccc3F)o2)n1N	.	.	.	?	.	.
Cc1ccc(-c2nc3ccc([N+](=O)[O-])cc3[nH]2)cc1	/	.[10 µM]	10µM	?	.	.
CCOc1ccc(NC(=O)c2nc(S(=O)(=O)Cc3ccc(C)cc3)ncc2Cl)cc1	/	/	/	?	/	13µM
CCOc1ccc(Br)cc1C1=NN(C(C)=O)C(c2ccc([N+](=O)[O-])s2)O1 (stereo unspecified)	.	/	/	13µM	.	.
Cc1ccn2cc(-c3ccc(O)c(O)c3)nc2c1	/	/	/	11µM	?	.
COc1ccccc1CN1CCC(CNC(=O)c2cnn(-c3ccc(Cl)cc3)c2C2CCN(C(=O)OC(C)(C)C)CC2)CC1	/	/	/	10µM	/	.
Cc1oc2ncn(CC(C)C)c(=O)c2c1C(=O)Nc1cc(F)ccc1F	35µM	/	/	.	?	.
CCOc1ccc(OCc2cccc(C(=O)N/N=C/c3cccnc3)c2)cc1	2.1µM	.[0.074 µM]	.	.	.	.
Cc1ccc2c(=O)c3cccc(CC(=O)O)c3oc2c1C	24µM	/	/	/	/	/
Cc1ccc(OC(=O)c2oc3ccc(F)cc3c2C)c(C)c1	?	.	.	.	18µM	.
Oc1ccccc1C1C=C(c2ccc3c(c2)OCO3)NC(c2cccc(Cl)c2)N1 (stereo unspecified)	/	/	/	?	/	.
Cc1cc(Cl)ccc1C(O)c1ncc(-c2ccc3ccccc3c2)[nH]1 (stereo unspecified)	.	/	/	?	?	.
SMILES	ATXN2 expr inh	HTT ATP protect	HTT aggregate	TGFb SMAD3 inh	S2 tox	HepG2 viability
COc1cccc(CC(=O)N2CCc3nc(-c4ccc(OC)cc4C)c4c(c3C2)CO[C@@H](c2ccccc2)C4)c1	/	.[10 µM]	/	/	/	/
COc1ccc(C(=O)CSc2ccc(-c3ccccc3)nn2)cc1	.	.[10 µM]	.	.	.	.
COc1ccc(-c2cc(=O)oc3cc(OC(=O)C4CCCCC4)c(Cl)cc23)cc1	.	.[10 µM]	0.28µM	.	/	.
O=C(NCCc1cccnc1)c1cnn(-c2ncc3c(n2)-c2ccccc2CC3)c1C1CC1	/	/	/	/	.	/
COC(=O)N1C2=C(c3ccccc3[C@@H]1CC(=O)Nc1ccc(Br)cc1)[C@@H]1C(=O)N(c3ccccc3)C(=O)[C@@H]1[C@H](C)C2	/	.[10 µM]	/	/	/	/
CC(C)=CCNc1ncnc2c1c(C#N)cn2[C@H]1O[C@@H](CO)[C@@H](O)[C@@H]1O	/	.[10 µM]	/	/	/	/
CC(=O)Nc1ccc(C(=O)N/N=C/c2ccccc2OC(=O)c2ccc(Cl)cc2)cc1	.	.	?	?	.	.
COC(=O)c1ccc(C(=O)N2CCc3c(C(=O)NC(C)c4ccco4)c(OC)cc(=O)n3CC2)cc1 (stereo unspecified)	/	/	/	/	.	/
CCOc1cc(CNc2ccccc2)cc(Br)c1OCc1ccc(F)cc1	.	.	.	.	.	.
COc1cc(=O)n2c(c1C(=O)N(C)Cc1nonc1C)CCN(Cc1c(F)cccc1F)CC2	/	/	/	/	.	/
Cc1cccc(COC[C@H](Cc2ccccc2)N2CCN(C(=O)c3cccc(C)c3)CCC2=O)c1	.	.	/	/	25µM	/
COc1ccccc1Cc1c(-c2ccco2)nc2c3ccccc3ccn12	.	/	/	/	.	/
Oc1ccc(N=Nc2ccccc2)o1	.	/	/	?	?	12.6µM
Fc1ccc(-c2nc3ccc(Br)cn3c2Cc2cccc(F)c2)cc1	.	/	/	13µM	.	.
COC(c1ccccc1)(c1ccccc1)[C@H](Oc1nc(C)cc(C)n1)C(=O)O	.	/	/	/	.	/
COC(=O)CSC(C)C(=O)Nc1nnc(C(C)C)s1 (stereo unspecified)	/	3.16µM	.	.	.	.
CC(NC(=O)c1cccnc1)c1nnc2n1CCN(Cc1ccc(-c3ccccc3Cl)o1)CC2 (stereo unspecified)	/	/	/	/	.	/
CCN(CCCNC(=O)c1cc2cc3ccc(C)cc3nc2s1)c1ccccc1	.	/	/	6.3µM	.	.
O=C(c1ccc(Cl)cc1)N(Cc1ccco1)Cc1ccco1	/	/	/	.	/	.
OC[C@H]1O[C@@H](O[C@H]2[C@@H](O)[C@@](O)(CO)O[C@@H]2CO)[C@H](O)[C@@H](O)[C@@H]1O	.	/	/	/	/	/
CCCCNS(=O)(=O)c1ccc(NC(=O)C2c3ccccc3Oc3ccccc32)cc1	.	.[10 µM]	.	?	.	10µM
COc1ccccc1NC(=S)NCCN1CCOCC1	.	/	.	.	.	.
CC1=C(/C=C/C(C)=C/C=C/C(C)=C\CO)C(C)(C)CCC1	/	.	/	/	/	/
